# Screens (PubChem BioAssay)
# The list is not random: actives were taken first. Their share in the collection is about 3.8%.
# 697 NFkB inh: lowers PMA/ionomycin-induced NF-kB signal in 697 B cells. inhibition, % at 4 µM. 0.33% of 330,000 active. 697 B-cell NF-kB luciferase reporter, 16 h; in the data active means inhibition above about 35%
# Beta apoptosis: beta cell apoptosis inhibition; 0.8% of 300,000 active; INS-1E cytokine-induced death, ATP luminescence, 48 h; percent of positive-control rescue, neutral wells zero; protection from apoptosis, % (test concentration not listed);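 active means Every replicate reaches about 75%, or at least half do and their mean reaches it too, limit read from the data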;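 further: 0% = cytokine-treated negative control wells and 100% = positive control rescue; higher means more ATP so stronger rescue from cytokine killing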
# NTR1 agonist: NTR1 (human) agonism; P30989; NTR1-U2OS beta-arrestin-GFP spot imaging, agonist mode; activation, % at 20 µM; 0.17% of 330,000 active; AID 493036;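 active means activation at or above 40% of the spot to cytoplasm intensity ratio, with at least 20 cells analyzed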;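 further: 0% = DMSO without peptide and 100% = 100 nM NTR1 peptide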
# Target sequence (P30989 whole entry, looked up): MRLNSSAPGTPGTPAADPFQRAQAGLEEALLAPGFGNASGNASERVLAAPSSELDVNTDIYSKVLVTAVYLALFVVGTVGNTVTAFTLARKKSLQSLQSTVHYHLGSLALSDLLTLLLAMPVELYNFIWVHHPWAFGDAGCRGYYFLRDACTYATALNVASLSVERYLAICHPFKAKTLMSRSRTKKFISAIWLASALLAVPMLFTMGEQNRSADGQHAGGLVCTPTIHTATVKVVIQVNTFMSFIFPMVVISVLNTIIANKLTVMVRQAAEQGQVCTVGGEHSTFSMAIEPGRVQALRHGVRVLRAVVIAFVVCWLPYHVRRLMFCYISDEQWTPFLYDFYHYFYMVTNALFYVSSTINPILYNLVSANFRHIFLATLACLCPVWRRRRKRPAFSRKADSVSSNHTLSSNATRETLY
# A1 inh: inhibitors of the anti-apoptotic protein A1, read as caspase activation; MEF A1-2A-BIM cells, Caspase-Glo 3/7 luminescence, 3 h; percent of clofoctol response, vehicle zero; caspase activation, % (test concentration not listed); 0.066% of 330,000 active; AID 2462;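 active means over half of replicate activation scores above 10%, or exactly half above 10 with the replicate mean above 10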
# Jurkat NFkB inh: inhibitors of the PMA/ionomycin-induced NF-kB reporter in Jurkat cells | PMA/ionomycin-induced NF-kB luciferase reporter, luminescence | AID 435003 | inhibition, % at 4 µM | 0.53% of 330,000 active; in the data active means inhibition above about 50%
# Mdm2-MdmX inh: human Mdm2/MdmX binding inhibition; SaOS-2 split-luciferase Mdm2/MdmX complementation, luminescence; 3% of 330,000 active; inhibition, % at 8 µM; O15151+Q00987;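 active means inhibition of at least 50% at 8 µM in the primary screen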
# Mdm2-MdmX conf: human Mdm2/MdmX binding inhibition, confirmed. shares compounds with Mdm2-MdmX inh. inhibition, % at 8 µM. luminescent assay. 55% of 10,000 active; in the data active means inhibition above about 40%
# Full FLuc ctr: counter-screen for Mdm2/MdmX inhibitors: full-length luciferase; AID 504607; SaOS-2 full-length luciferase counterscreen, luminescence; inhibition, % at 8 µM; shares compounds with Mdm2-MdmX inh; 77% of 6,200 active;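 active means mean inhibition at 8 µM reaching about 37%, which flags the compound as non-specific, limit read from the data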;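 further: p53-null SaOS-2 cells with luciferase driven by a doxycycline-inducible promoter; compound on cells about two nights before reading with doxycycline added after day one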
# The depositor's hits bear a star; x = no result shown.
SMILES,697 NFkB inh,Beta apoptosis,NTR1 agonist,A1 inh,Jurkat NFkB inh,Mdm2-MdmX inh,Mdm2-MdmX conf,Full FLuc ctr
O=[N+]([O-])c1ccc(-[n+]2ccc3ccccc3c2)c([N+](=O)[O-])c1,-44,109*,7,0,-10,100*,56*,5
CCN1C(=O)c2ccccc2Sc2ccc(C(=O)NCCCN3CCCCC3)cc21,-3,1,1,-1,-16,51*,10,x
COc1ccccc1CC(=O)N1CCN(c2ccccc2)CC1,9,8,1,0,2,6,x,x
Cn1nc(-c2ccc(OCC(=O)Nc3cccnc3)cc2)c2ccccc2c1=O,23,-2,19,-1,12,64*,6,x
c1ccc2cc(C3CCCCC3)ncc2c1,-32,4,0,-2,-36,-2,x,x
Cc1c(C(=O)N2CCN(Cc3ccc4c(c3)OCO4)CC2)sc2ncnc(N3CCN(c4ccccc4F)CC3)c12,-11,-7,6,0,23,63*,23,x
C[C@H]1CN([C@@H](C)CO)C(=O)Cc2cc(NC(=O)CCC(F)(F)F)ccc2O[C@H]1CN(C)Cc1ccc(-c2ccccc2)cc1,-21,14,9,0,-9,55*,24,x
O=C(Nc1cc(Cl)ccc1O)c1snnc1-c1ccccc1,7,37,4,-1,-5,93*,58*,23
C[C@@H]1C(=O)O[C@H](C)[C@H]1C[C@@H](O)[C@](C)(O)C1CC[C@@]2(O)C3=CC(=O)[C@@H]4C[C@@H](O)[C@@H](O)C[C@]4(C)C3CC[C@]12C (some centres undefined),13,-2,-1,1,7,12,x,x
CCc1ccc(C(=O)COC(=O)c2ccccc2OC)cc1,-6,x,0,1,-10,-25,x,x
Cc1cccc(NC(=O)CN2C(=O)S/C(=C\c3ccccn3)C2=O)c1,8,4,0,1,11,84*,25,x
CC(=O)c1ccc(-c2ccc([C@H]3[C@@H]4C=CCC[C@@]4(C)C(=O)N3Cc3ccccc3)c(F)c2)cc1,14,22,10,0,4,54*,16,x
CC(=O)c1c(C)n(-c2ccc(Br)cc2)c2ccc(O)cc12,2,-10,0,1,10,42,x,x
COc1ccc(NC(=O)C2CCN(S(=O)(=O)c3cn(C)nc3C)CC2)cc1,-2,-7,0,-1,3,-15,x,x
CC1(C)Cc2nc3sc4c(=O)n(CC(N)=O)cnc4c3cc2CO1,-44,-8,-1,0,-42,0,x,x
CCOCCCNC(=O)c1cc2c(s1)-c1ccccc1SC2,10,-3,-1,0,-11,30,x,x
CCOC(=O)[C@H]1[C@H]2COc3ccc(Br)cc3[C@@H]2N2C(=O)c3ccc(Cl)cc3NC(=O)[C@@]12C,30,3,1,1,3,54*,34,x
COc1ccc(N2CCN(CCNC(=O)c3ccc4nc5ccccc5c(=O)n4c3)CC2)cc1,-9,x,0,x,-14,-16,x,x
CCOC(=O)c1sc(NC(=O)CSc2ccccn2)c(C#N)c1C,8,x,0,1,9,74*,23,x
O=C(c1cnn2c(-c3ccccc3)cc(-c3ccccc3)nc12)N1CCN(Cc2ccccc2)CC1,5,21,10,0,7,39,x,x
COc1ccc(COc2cc(-c3cccc(OC)c3)nc3ccc(NC(=O)c4ccc(OC)cc4)cc23)cc1,21,25,1,0,31,52*,40*,62*
Cc1sc(N/N=C/c2cccnc2)nc1-c1ccccc1,-176,3,11,-2,-67,59*,62*,74*
Nc1ccc(NC(=O)c2ccccc2)c2c1C(=O)c1ccccc1C2=O,-12,9,4,0,41,52*,53*,72*
CCCCC(=O)Nc1c(-c2cccc(OC)c2)c(=O)c2ccccc2n1C,-2,2,1,0,3,-8,x,x
C#CCOc1ccc(/C=C2\SC(=S)N(Cc3cccnc3)C2=O)cc1,-19,x,4,-2,8,60*,71*,55*
SMILES,697 NFkB inh,Beta apoptosis,NTR1 agonist,A1 inh,Jurkat NFkB inh,Mdm2-MdmX inh,Mdm2-MdmX conf,Full FLuc ctr
CCN(CC(=O)NCc1cccs1)C(=O)c1ccc(OC)c(OC)c1,11,-3,-1,0,-8,16,x,x
COC(=O)c1ccc(NC(=O)COc2ccc(N(C)S(=O)(=O)c3ccc(C)cc3)cc2)cc1,-1,4,-1,0,-8,14,x,x
Cc1ccc(C(=O)c2c(C)oc3c2C(=O)C(=O)c2ccccc2-3)cc1,11,124*,13,0,-10,97*,99*,42*
CCN1CCC(O)(C#Cc2ccccc2)CC1,10,1,-1,-1,-11,9,x,x
CCN(CC)S(=O)(=O)c1ccc(NC(=O)Nc2cccc(C(F)(F)F)c2)cc1,-35,98*,30,0,8,94*,87*,35
CCOC(=O)C1=C(COC(=O)C2CC(=O)N(c3ccc(C)cc3)C2)NC(=O)NC1C (centres undefined),24,-12,1,0,0,-1,x,x
CCOc1ccc(C(Nc2cccnc2)c2cc(Cl)c3cccnc3c2O)cc1 (centres undefined),-48,86*,6,1,22,64*,65*,43*
O=C(CSc1ccccn1)Nc1nonc1[N+](=O)[O-],18,x,1,x,13,95*,80*,29
CN(C)N1C(N)=C(C#N)C(c2cccc3ccccc23)C2=C1CC(c1ccccc1)CC2=O (centres undefined),-23,-1,5,1,22,64*,63*,42*
COc1cccc(/C=C/C(=O)OCC(=O)c2ccc(S(=O)(=O)N3CCCCC3)cc2)c1OC,-3,-6,2,1,-5,13,x,x
CCN(CC(=O)Nc1ccc2c(c1)OCCO2)Cc1nc2cc(Cl)ccc2c(=O)[nH]1,5,2,-1,2,-4,19,x,x
CCN1C(=O)[C@H]2[C@@H](c3ccc(-c4ccc(Cl)c(Cl)c4)c(OC)c3)N[C@@](C)(C(=O)OC)[C@H]2C1=O,-19,-2,11,0,-21,57*,45*,71*
O=C(N/N=C/c1cccc([N+](=O)[O-])c1)c1cc(-c2ccc3c(c2)OCO3)n[nH]1,-7,50,-1,0,-5,52*,32,x
